VHR inh color: inhibitors of human VHR1 phosphatase (DUSP3) | recombinant VHR phosphatase, colorimetric substrate read-out | inhibition, % at 20 µM | hit rate 0.7% among 50,000 | AID 1992; in the data active = inhibition above about 60%
Target sequence (P51452 whole entry, looked up): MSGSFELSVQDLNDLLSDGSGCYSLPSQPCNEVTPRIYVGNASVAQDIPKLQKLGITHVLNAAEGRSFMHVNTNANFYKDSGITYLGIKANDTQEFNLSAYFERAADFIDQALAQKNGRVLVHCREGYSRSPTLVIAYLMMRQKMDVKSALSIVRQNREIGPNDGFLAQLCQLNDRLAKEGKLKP
An asterisk follows results filed as active. Only a selection was taken, and hits are over-represented in it overall.

SMILES	VHR inh color
COc1ccc(-c2csc(N)c2C(=O)OC(C)C)cc1OC	-15
Cc1ccc(C)n1-c1ccc(OCC(=O)O)cc1	29
O=[N+]([O-])c1ccc(-c2ccc(C(=S)N3CCOCC3)o2)cc1	2
Cc1ccc(-c2ccccc2)n1-c1ccc(O)c(C(=O)O)c1	99*
COC(=O)C1=C(C)N(c2ccc(C)cc2)/C(=C\c2ccc(OCC(=O)Nc3ccccc3Cl)cc2)C1=O	-13
COc1cc(OC)c(OC)cc1/C=C1/C(=O)NC(=O)N(c2ccccc2)C1=O	6
O=C1NC(=S)N(c2ccccc2F)C(=O)/C1=C/c1ccc(Sc2ccccc2)o1	24
COc1cccc(-n2c(C=C3C(=O)N(C)c4ccc(Br)cc43)nc3ccccc3c2=O)c1	4
CC1=C(C(=O)OCCCc2ccccc2)C(c2c(F)cccc2Cl)CC(=O)N1 (stereo unspecified)	8
CCCC1=NN2C(=N)/C(=C/c3ccc(-c4ccc(F)cc4)o3)C(=O)N=C2S1	109*
CCCCC(=O)Nc1ccc(C(=O)OCCC)cc1	107*
O=C(O)CC(Cc1ccc(Br)cc1)C(=O)O (stereo unspecified)	-11
O=C(O)c1ccc(-c2ccc(/C=C3\SC(=S)N(Cc4ccccc4)C3=O)o2)cc1	-11
COc1ccc(C2CC(=O)C3=C(C2)Nc2ccccc2NC3c2ccccc2OCc2ccccc2)cc1OC (stereo unspecified)	98*
O=C1NC(=S)N(c2ccccc2)C(=O)/C1=C\c1ccc(N2CCCC2)cc1	31
Cc1cccc(OC(=O)COc2ccc(Cl)cc2Cl)c1	10
CCOc1ccc(C(=O)Nc2cc(=O)n(C)c(=O)n2C)cc1	16
CCOC(=O)/C(C#N)=C/c1ccc(N2CCN(CCN3C(=O)c4cccc5cccc(c45)C3=O)CC2)cc1	-11
COC(=O)c1c(-c2ccc(OC)c(OC)c2)csc1N	-3
COc1cccc(N2C(=O)CC(N3CCC(C)CC3)C2=O)c1 (stereo unspecified)	-5
O=C1C=C/C(=N\S(=O)(=O)c2ccccc2)C=C1Cl	24
Cc1ccc(C)n1-c1cccc2cccnc12	22
CCCCCCCSc1n[nH]c(=O)[nH]c1=S	-17
CCOC(=O)c1ccc2c(c1)C1C=CCC1C(c1cccc3ccccc13)N2 (stereo unspecified)	40
CC1=C(C#N)c2nc(N)c(C#N)c(C)c2/C1=C\c1ccc(C)o1	54
SMILES	VHR inh color
CCOc1ccc(C2=C/C(=C/c3ccc(Br)o3)C(=O)O2)cc1	-10
O=[N+]([O-])c1cccc(C2Nc3ccc(Cl)cc3C3C=CCC32)c1 (stereo unspecified)	2
COc1ccc(-c2csc(Nc3ccc(N)cc3)n2)cc1OC	90*
COC(=O)c1c(-c2cccc(C)c2)csc1N	94*
CCOc1ccc(C2Nc3ccccc3NC3=C2C(=O)CC(c2ccc(OC)cc2)C3)cc1 (stereo unspecified)	-5
COc1ccc(CCNS(=O)(=O)c2ccccc2[N+](=O)[O-])cc1	-8
O=C(c1ccccc1F)N1CCN(CCCc2ccccc2)CC1	24
O=C1/C(=C\c2cccc([N+](=O)[O-])c2O)SC(=S)N1c1ccccc1	14
Cc1cccc(NC(=O)C(C)Oc2ccccc2)c1C (stereo unspecified)	-39
CCCOc1ccc(C(=O)Nc2nc3ccc(OCC)cc3s2)cc1	-17
COc1cc(C2OCC3(CO)C(C)C=C(C)C2C3C)ccc1O (stereo unspecified)	-8
Cc1ccc(/C(O)=C/C(=O)C(=O)NCc2ccccc2)cc1	-18
Cc1ccc(C)c(-c2csc(N)c2C(=O)OC(C)C)c1	8
CC1=C(C(=O)OC(C)C)C(c2cc(Br)ccc2F)CC(=O)N1 (stereo unspecified)	102*
CCOc1ccc(-c2nc3cc(NC(=O)c4ccc(Br)o4)ccc3o2)cc1	0
COc1ccccc1C/C(N)=N/OC(=O)c1ccc(I)cc1	4
CC(C)C(=O)Nc1ccc(Br)c(NC(=O)c2ccccc2)c1	4
O=C1NC(=Nc2cccc(Cl)c2Cl)S/C1=C\c1cccc([N+](=O)[O-])c1	5
Fc1ccc(NC(=S)NCCN2CCOCC2)cc1	91
COc1ccc(C(=O)c2c(C)oc3c2cc(OC)c2ccccc23)cc1	-7
C#CCn1cc(/C=C2\C(=O)NC(=O)N(c3ccc(Cl)cc3)C2=O)c2ccccc21	82*
O=C1C2C(C(=O)N1c1cccc(Cl)c1)N1CCCN1C2c1ccccc1 (stereo unspecified)	-7
Cc1ccc(C)c(NC(=O)C2C3C4CCC(C4)C23)c1 (stereo unspecified)	1
COc1ccc(C2CC(=O)C3=C(C2)Nc2ccccc2NC3c2ccc(NC(C)=O)cc2)cc1OC (stereo unspecified)	30
O=C1/C(=C\c2ccc(O)cc2)SC(=S)N1c1ccc(F)cc1	-5
Cc1ccc(C)n1-c1ccc(O)c(C(=O)O)c1	2
CCOC(=O)c1c(C)nn(Cc2ccccc2)c1N	6
Cc1cc(C)c(NC(=O)C2C3C4CCC(C4)C23)c(C)c1 (stereo unspecified)	114*
Cc1ccc(OCC(=O)N2CCN(c3ccc([N+](=O)[O-])cc3)CC2)cc1	0
Clc1ccc(CNc2nc3ccccc3n2CCOc2ccccc2)cc1	1
